Laboratory results as given in PubChem BioAssay AID1347426 (Functional Genomics Laboratory (NCATS/FGL), 2020).
About 1,400 (4.5%) of roughly 31,000 sequences were called active.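 The calls were made as follows: active = median seed-adjusted z-score above 1 or below -1; inactive = the rest.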 The full list was thinned out, with actives kept by preference.

Experiment: Novel Modifiers of Survival Motor Neuron (SMN) Protein: Gene Identification via Genome-wide siRNA Screen;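 also: luminescence tracks full-length SMN protein made from the SMN2 reporter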
Settings: HEK293T SMN2-luciferase reporter, siRNA knockdown, 72 h; actives lie on both sides
Outline: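 HEK293T cells stably expressing an SMN2 splicing/cDNA-luciferase reporter were reverse-transfected with a druggable-genome siRNA library and read by luminescence at 72 hours; hits defined by MAD score above 1.0 or below -1.0.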

Sequence | median seed-adjusted z-score
CACCUACUGUGAUGACAGATT against EPAS1 | -0.166 (inactive)
GAUUCUACUGUCUUACUAATT against HIATL1 | 0.327 (inactive)
CGAGCUGACUUCAACAGGATT against STC1 | -1.36 (active)
GAAGUAGACUUGAUACGAATT against AQR | -1.56 (active)
CUUUCAUCUCUAAAACUGATT against LHX3 | 0.622 (inactive)
CAGUGCUACUUGGAAUGUUTT against RHOJ | -0.304 (inactive)
GUAUAUAAACAGACAAUGATT against DNAJC8 | -1.62 (active)
CCUCAACAGUGUCUACAUUTT against LYL1 | -0.118 (inactive)
GGAUGAUAUGGGACCAUAATT against PTPRZ1 | 1.73 (active)
ACCGCUAUGUCUACAUGUUTT against FADS6 | -0.637 (inactive)
GCAAGAUGAUUUUAUCUCUTT against CDA | 0.471 (inactive)
GUACCCUGGAGGAAAGCGATT against GNRH2 | 1.13 (active)
CCUGAAACCUCAGAACUUATT against PFTK2 | -1.16 (active)
GCUUAUGGAUGGAGACCAATT against RNF34 | -0.0857 (inactive)
GCUUCAAUGAGACAACCCUTT against IP6K2 | -0.193 (inactive)
GAAUCUGUCAGGAAUGACATT against RARB | 0.409 (inactive)
GCAGGACCUUUUAGCAUCUTT against LYL1 | -0.118 (inactive)
ACAUAGCCGUGUCCAGGUATT against GLYCTK | 0.0328 (inactive)
CUUAAGAUCCCACACCUCATT against SLC39A4 | 0.0304 (inactive)
AGACCGAACUGGUUUCGCUTT against CDKN2C | -0.0789 (inactive)
GCAGAAGACUAGAGAGACUTT against ABCC5 | 0.00533 (inactive)
GGUCAUAGCCUACUGUCUATT against SLC32A1 | -0.251 (inactive)

Sequence | median seed-adjusted z-score
GAAGAGAACUCUAAGAUCATT against CAMK1G | -0.358 (inactive)
GCACGUCGAGCAAUCCAAATT against MYOD1 | 0.309 (inactive)
GAUGGGACAUCGUUGCUCATT against OASL | 1.02 (active)
GCCCAGUUGCUUAACGAAUTT against ACVR2A | -0.22 (inactive)
CCUUGCAACAUGUUCGUGATT against KRIT1 | -0.447 (inactive)
CGAGUUUGAUGAAAGAGGATT against NT5E | 0.199 (inactive)
CCAUCACCCGUGAAGAGAATT against CRYAB | 0.354 (inactive)
GAAUCCUCCCAAUUGAUCATT against LSG1 | 1.31 (active)
GGUCCAUGGUGGAAGACGATT against MAL | 0.0733 (inactive)
GGAUGCACUUUGUCCGAAATT against SPATA5 | -1.04 (active)
AGGCCGUGCUCUUCACCUATT against FAAH | 0.373 (inactive)
CCUUAAUCCUUUGUUAACATT against KPNA6 | -1.54 (active)
CAAAGUGACCAAGCAGAGATT against SF3A2 | -1.7 (active)
GAAUGACCCUGUACCCUAUTT against TAF2 | -0.243 (inactive)
AGAACUUCAUGGACAUAGATT against CNR1 | 0.0359 (inactive)
CCCUGUCUGUGAAGCAUGATT against TXNDC2 | -1.29 (active)
GGAGGAACUCGAAUCAUUUTT against EIF4EBP2 | 0.517 (inactive)
GGAAAAACCAACCAAGUUATT against RUFY1 | 0.119 (inactive)
CCAUCAAUGCGGCUCAUGUTT against TUFM | 1.07 (active)
GGAUAAACCUAUGCAUACATT against CCNF | -0.435 (inactive)
CCAUUAUGAUCGUAAGGCATT against GCNT4 | -0.0629 (inactive)
ACAUCCGAGUUUAUCCUGATT against SFRS9 | -0.144 (inactive)

Sequence | median seed-adjusted z-score
GACAGUAACUUUAAUUCCATT against IDH3A | 0.137 (inactive)
CCAAGGUACUAACAUGGGATT against AP3M1 | 0 (inactive)
CAAUAGGAUUGGUCACCAATT against PNPT1 | 0.0729 (inactive)
GCGAAAUUUUGGAUAUCAATT against KIF23 | -0.449 (inactive)
GGUCAGAGACCAUCCAGAATT against GFRA4 | -1.59 (active)
CGAAGGAAAUGUACAGCAATT against SLC25A42 | -1.02 (active)
GGAGUUCAUCCGUCAAGUUTT against BIRC3 | -0.644 (inactive)
CGUCAUCAGACUCAAUGAATT against 12-Sep | 0.286 (inactive)
GGAUCGGUAUGUAGCAAUATT against HTR2C | -0.115 (inactive)
GGAGACUAGUAAGCACUAUTT against JARID1B | 0 (inactive)
ACUUCAUGAUGGAUAUCCATT against KCNN4 | 0.00864 (inactive)
GAGCGUACCAAGGAUCUAATT against HDLBP | -1.18 (active)
CAGCGGAUGUGUUCAGUCUTT against PKMYT1 | 0.65 (inactive)
GAAGAUUGCUCAGCGAUUATT against PRPF3 | -0.289 (inactive)
AAGUUCCUAUCGGUCGUAUTT against HBZ | -0.0054 (inactive)
GGUCAAUACACCUAAGAAATT against PRDX1 | 0.288 (inactive)
GCAAUGAACUCAACAGCUATT against ANGPTL7 | 0 (inactive)
GAGUUGAAGUUAAAGUAAATT against MORF4 | 0.0121 (inactive)
GAGCUGAGCUGUCGAUAUATT against SUPT6H | -2.54 (active)
GGGCUGAUGUUAUCAACUUTT against CNTNAP2 | -0.196 (inactive)
GGGCAUCGCUAAACCCAAATT against LIF | 0.273 (inactive)
GCUUCUUCGAGAAACAGAATT against RBMY1F | 0.2 (inactive)

Sequence | median seed-adjusted z-score
GGAUAUUGGAUUGCCUAGATT against TCFL5 | 1.52 (active)
GAGAGACCCUCGUCCUUUATT against CYP20A1 | -0.796 (inactive)
GGAGUUAAGAAUAUUAUGATT against VAMP8 | -0.184 (inactive)
CAGCAUUUAUCAAGUCUUATT against BMP6 | 0.301 (inactive)
GCCCAGAGACUAUUCAGUATT against SF3A3 | -2.1 (active)
GCGCUUCUGGUGUACGACATT against RAB17 | 0.473 (inactive)
GAACGAAAGGUCCUCAGUATT against SPATA21 | -1.03 (active)
GGACACAUCUCGGACAGCATT against KLK9 | -0.476 (inactive)
CGCCAUCUGUGUAACUUCATT against CARD9 | -0.325 (inactive)
CAGAGGAACUGACACCAUUTT against ETFA | -0.0619 (inactive)
CCUAUGGACUGAACAGGGATT against ZDHHC3 | 0.229 (inactive)
GGAACUUGGUUGUAGAGCUTT against SVIL | 0.0852 (inactive)
GGAGAGAGCUCUCACAUCUTT against PPT1 | 0.727 (inactive)
GAGAUUCAAAGAAUAGUAATT against RASSF6 | -0.592 (inactive)
CGGGUAUGUUGAUAGCAUATT against FAM12B | 0.312 (inactive)
GAUGAUAUUUAUUCACCAATT against ZBTB25 | 0 (inactive)
CCACUACCCUGAGAACUUUTT against TOP3B | -1.11 (active)
CAAGAUCUCAAGAAAUUCATT against CDK2 | -0.347 (inactive)
GCUAUAAGGUGGAACGGCATT against POLR2A | -3.81 (active)
AUACAGAUCUAAUAGAGUUTT against NAT1 | -0.0665 (inactive)
CAGUGAAGGUGAAAUUCGATT against UCHL5 | -0.358 (inactive)
GAAACAGUGCUGAAGCCUUTT against RYBP | 0.831 (inactive)

Sequence | median seed-adjusted z-score
CGGAGUUUGUUGAUAUCGATT against LGI2 | 0 (inactive)
CUGCCUACGUGAACUGGAUTT against TPSG1 | 0 (inactive)
CUACUGUGGGUGUCGCAUATT against UQCRFS1 | -1.28 (active)
UGAGGAUAGUGGGUCUGUATT against MEIS3 | 0.207 (inactive)
GGAAAGUUUUUAAGGCGAATT against UHRF2 | -0.0941 (inactive)
GGUUCAUGACAGACAAGAATT against SHMT1 | 0.179 (inactive)
CUAUGGUAGCGACACUGCATT against LILRB1 | 0.539 (inactive)
AGAAUGACAGGGUCCAGAATT against OGFR | -0.565 (inactive)
CAGUUGCCUAUAUCCUAUATT against TDRKH | -0.434 (inactive)
GGAUCUACGUGUACGUCAATT against LPAR3 | -0.3 (inactive)
GGACAAGACGCAAGAAGAATT against TEF | 0 (inactive)
GCCGGCCUGUGAAAUAUGATT against MAP3K3 | -0.182 (inactive)
GUAUUGCCUUUGUCAAGAATT against SNX19 | 0.67 (inactive)
GAAUUGCUCCACCAGAUAATT against NAALAD2 | -0.00068 (inactive)
CGACUUCAUUGUAAAGAAATT against LIPF | 0.54 (inactive)
GACGGCCUCUAUUACCUCUTT against LTB | 0.646 (inactive)
CGCACGGACUGUACCAUUUTT against ETV2 | 0 (inactive)
UGAGAUUUCGGAAUCAGAATT against TSPAN31 | -1.13 (active)
UGAUGGAAGUUGUCACUUATT against BLK | -0.274 (inactive)
GAAGGGCCUUUUUAUCCAATT against MCTS1 | 0.116 (inactive)
